Experimental data reported in PubChem BioAssay (Tox21).
Inconclusive results are not listed. Calls of active or inactive are those of the source. Unless noted, the call rests on the fitted dose curve; in most records, active means well fitted curve in the direction sought with a large enough effect in the repeat runs; inconclusive means weak or mixed curves; inactive means no such curve, though single readings can be large; an effect the other way counts as inactive or inconclusive.

Tests used:
[1] = qHTS assay to identify small molecule antagonists of the androgen receptor (AR) signaling pathway using the MDA cell line in the presence of 0.5 nM R1881 - cell viability counter screen (AID 1259242); further: nearly all actives have a fitted effect of over 45% in size
Method in brief: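 MDA-kb2 cells (human breast carcinoma, stably carrying MMTV-luciferase reporter) were exposed to compounds with 0.5 nM R1881 (final) for 16 hr at 37C, 0% CO2; viability then read as live-cell protease fluorescence (CellTiter-Fluor, 30 min) in the same wells.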

[2] = biological target: Estrogen receptor (Homo sapiens) (UniProt P03372); assay: qHTS assay to identify small molecule antagonists of the estrogen receptor alpha (ER-alpha) signaling pathway using the BG1 cell line in the presence of 0.1 nM 17-beta-estradiol (AID 1259244); further: nearly all actives have a fitted effect of over 50% in size
Method in brief: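 VM7Luc4E2 cells (endogenous full-length ER-alpha, stable 4xERE-luciferase) were grown 5 days in phenol red-free medium with charcoal-stripped FBS, then exposed 22 h at 37C to compounds plus 0.1 nM (final) 17beta-estradiol; ONE-Glo luminescence read-out.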

[3] = qHTS assay to identify small molecule phospholipidosis (PLD) inducers (AID 1259344; active means well fitted curve in the direction sought with a large enough effect; an effect the other way counts as inactive or inconclusive)
Method in brief: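 HepG2 cells, 900/well, treated with compound plus LipidTOX Red for 24 h at 37 C; amiodarone positive and DMSO negative controls. Fixed with paraformaldehyde/Hoechst, then high-content imaging scored LipidTOX pit count and integrated intensity per well and per cell.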

[4] = qHTS assay to identify small molecule HDAC inhibitors (AID 1259364); further: top concentration of the series differs between compounds; nearly all actives have a fitted effect of over 45% in size
Method in brief: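 Wild-type HCT-116 cells were plated overnight, exposed to compounds for 2 h at 37 °C, then given HDAC-Glo class I/II luminogenic reagent for 30 min at room temperature before luminescence was read.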

[5] = qHTS assay to identify small molecule HDAC inhibitors - cell viability counter screen (AID 1259365); further: series mostly up to about 92 µM; nearly all actives have a fitted effect of over 50% in size
Method in brief: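 HCT-116 wild-type, overnight attachment; 2hr drug exposure, 37C; CellTiter-Glo luminescent ATP readout after 30min RT.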

[6] = qHTS assay to identify small molecule antagonists of the sonic hedgehog signaling (Shh) pathway - cell viability counter screen (AID 1259367); further: nearly all actives have a fitted effect of over 55% in size
Method in brief: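 NIH/3T3-derived Gli1-Luc reporter cells, 2,000/well, plated 4 hr before compound addition, then stimulated with conditioned medium for 24 hr at 37C. Viability measured in the same wells by CellTiter-Fluor fluorescence, reagent added at 23 hr for 1 hr.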

[7] = qHTS assay to identify small molecule agonists of the sonic hedgehog signaling (Shh) pathway (AID 1259368; calls by dose curve; further: series mostly up to about 92 µM; nearly all actives have a fitted effect of over 15% in size)
Method in brief: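 NIH/3T3-derived 3T3Gli1-Luc cells carrying a stably integrated Gli1 response element–firefly luciferase reporter were plated, left 4 hr at 37 C, then given compounds in DMSO for 24 hr. Luminescence was read 30 min after adding luciferase reagent.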

[8] = qHTS assay to identify small molecule agonists of the sonic hedgehog signaling (Shh) pathway - cell viability counter screen (AID 1259366); further: nearly all actives have a fitted effect of over 50% in size
Method in brief: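 Compounds in DMSO were pin-transferred onto 3T3 Gli1-Luc cells that had settled 4hr; plates then stood 24hr at 37C and 5% CO2. One hour before the end, CellTiter-Fluor was added and fluorescence recorded.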

[9] = qHTS assay to identify small molecule antagonists of the sonic hedgehog signaling (Shh) pathway (AID 1259369; calls by dose curve; further: nearly all actives have a fitted effect of over 45% in size; further: potency means the concentration at half of the fitted maximal effect)
Method in brief: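 NIH/3T3-derived 3T3Gli1-Luc cells with stably integrated Gli1-Luc reporter were preincubated 4hr at 37 C, then given compounds in DMSO plus Shh conditioned medium and incubated 24hr. Firefly luciferase luminescence read after 30min reagent at room temperature.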
On the % scale 0 is the no-effect control and ±100 the full control effect.

Sequence of Estrogen receptor (Homo sapiens) (P03372 whole entry, looked up): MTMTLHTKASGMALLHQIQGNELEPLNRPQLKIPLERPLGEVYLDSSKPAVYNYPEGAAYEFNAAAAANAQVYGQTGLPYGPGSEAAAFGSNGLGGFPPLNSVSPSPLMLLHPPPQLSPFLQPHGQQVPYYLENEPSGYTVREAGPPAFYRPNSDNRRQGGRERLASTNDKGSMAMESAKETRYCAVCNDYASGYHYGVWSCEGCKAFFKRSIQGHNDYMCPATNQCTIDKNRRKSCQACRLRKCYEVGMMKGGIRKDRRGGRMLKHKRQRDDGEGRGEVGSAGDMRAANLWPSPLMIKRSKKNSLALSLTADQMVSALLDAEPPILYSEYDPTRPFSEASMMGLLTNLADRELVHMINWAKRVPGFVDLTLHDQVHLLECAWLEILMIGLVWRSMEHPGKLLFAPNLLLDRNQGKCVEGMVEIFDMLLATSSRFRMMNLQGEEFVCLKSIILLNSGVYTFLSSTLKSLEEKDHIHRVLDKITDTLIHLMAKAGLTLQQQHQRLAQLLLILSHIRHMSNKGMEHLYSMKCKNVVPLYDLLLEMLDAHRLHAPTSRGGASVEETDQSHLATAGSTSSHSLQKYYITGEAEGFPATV

O=C(Nc1ccccc1)OCC(CN1CCCCC1)OC(=O)Nc1ccccc1 (configuration not stated)
inactive: Potency [1] | Potency [2] | Potency [3] | Potency [4] | outcome [5] | Potency [6] | outcome [7]

CC(CN)CCCN (configuration not stated)
inactive: Potency [1] | Potency [2] | Potency [4] | outcome [5] | Potency [8] | Potency [6] | outcome [7]

CCCc1ccccc1
inactive: Potency [1] | Potency [2] | Potency [4] | outcome [5] | Potency [8] | Potency [6] | outcome [7]

CC(=O)O[C@H]1C[C@@H]2CC[C@@H]3[C@H](CC[C@@]4(C)[C@H]3C[C@H]([N+]3(C)CCCCC3)[C@@H]4OC(C)=O)[C@@]2(C)C[C@@H]1N1CCCCC1
inactive: Potency [1] | Potency [2] | Potency [3] | Potency [4] | outcome [5] | Potency [8] | Potency [6] | outcome [7] | Potency [9]

CC(=O)NCCCS(=O)(=O)O
inactive: Potency [1] | Potency [2] | Potency [3] | Potency [4] | outcome [5] | Potency [8] | Potency [6] | outcome [7] | Potency [9]

CN(c1nccc(=O)[nH]1)C1CCN(c2nc3ccccc3n2Cc2ccc(F)cc2)CC1
inactive: Potency [1] | Potency [2] | Potency [3] | Potency [4] | outcome [5] | Potency [8] | outcome [7] | Potency [9]

CCCCCCCCCO
inactive: Potency [1] | Potency [2] | Potency [4] | outcome [5] | Potency [8] | Potency [6] | outcome [7] | Potency [9]

CCCCOc1cc(C(=O)OCCN(CC)CC)ccc1N
inactive: Potency [1] | Potency [2] | Potency [3] | Potency [4] | outcome [5] | Potency [8] | Potency [6] | outcome [7] | Potency [9]

CCCCCCCCCCCCCCCBr
inactive: Potency [1] | Potency [2] | Potency [4] | outcome [5] | Potency [8] | Potency [6] | outcome [7] | Potency [9]

CCCC(=O)OCC
inactive: Potency [1] | Potency [2] | Potency [4] | outcome [5] | Potency [8] | Potency [6] | outcome [7]

N#CCc1cccc(C(F)(F)F)c1
inactive: Potency [1] | Potency [2] | Potency [4] | outcome [5] | Potency [8] | Potency [6] | outcome [7]

CC(C)(C)c1ccc(S)cc1
inactive: Potency [1] | Potency [2] | Potency [4] | outcome [5] | Potency [8] | Potency [6] | outcome [7] | Potency [9]

Oc1ccc2c(c1)OCO2
inactive: Potency [1] | Potency [2] | Potency [4] | outcome [5] | Potency [8] | Potency [6] | outcome [7]

NC1CCN(c2nc3c(cc2F)c(=O)c(C(=O)O)cn3-c2ccc(F)cc2F)C1 (configuration not stated)
inactive: Potency [1] | Potency [2] | Potency [3] | Potency [4] | outcome [5] | Potency [8] | outcome [7]

CN(C)CCCOc1nn(Cc2ccccc2)c2ccccc12
inactive: Potency [1] | Potency [2] | Potency [3] | Potency [4] | outcome [5] | Potency [6] | outcome [7] | Potency [9]

OC(CCN1CCCCC1)(c1ccccc1)C1CCCCC1 (configuration not stated)
active: Potency [9] 8.41 µM
inactive: Potency [1] | Potency [2] | Potency [3] | Potency [4] | outcome [5] | Potency [8] | Potency [6] | outcome [7]

O=c1c2ccccc2nnn1CCl
inactive: Potency [1] | Potency [2] | Potency [4] | outcome [5] | Potency [8] | Potency [6] | outcome [7] | Potency [9]

Cc1ccccc1N=Nc1ccc(N=Nc2c(O)ccc3ccccc23)c(C)c1
inactive: Potency [1] | Potency [2] | Potency [3] | Potency [4] | outcome [5] | Potency [8] | Potency [6] | outcome [7] | Potency [9]

CCCCCCCCCC(=O)OCC
inactive: Potency [1] | Potency [2] | Potency [4] | outcome [5] | Potency [8] | Potency [6] | outcome [7] | Potency [9]

CC(C(=O)O)c1ccc(-c2ccccc2)c(F)c1 (configuration not stated)
inactive: Potency [1] | Potency [2] | Potency [3] | outcome [5] | Potency [8] | Potency [6] | outcome [7] | Potency [9]

CC/C(=C\C(=N/O)C(N)=O)C(C)[N+](=O)[O-] (configuration not stated)
inactive: Potency [1] | Potency [2] | Potency [4] | outcome [5] | Potency [8] | Potency [6] | outcome [7]

CN1CCC(OC(c2ccccc2)c2ccccc2)CC1
inactive: Potency [1] | Potency [2] | Potency [3] | Potency [4] | outcome [5] | Potency [8] | outcome [7]

C=CC[N+]1([C@H]2C[C@H]3[C@@H]4CC[C@H]5C[C@H](OC(C)=O)[C@@H](N6CCCCC6)C[C@]5(C)[C@H]4CC[C@]3(C)[C@H]2OC(=O)CC)CCCCC1
inactive: Potency [1] | Potency [2] | PLD induction [3] -0.411% [at 7.66 µM] | outcome [5] | Potency [8] | Potency [6] | outcome [7]

CC[C@H](C)[C@@H](C(=O)O)n1sc2ccccc2c1=O
active: Potency [9] 27.3 µM
inactive: Potency [1] | Potency [2] | Potency [4] | outcome [5] | Potency [8] | Potency [6] | outcome [7]

CN(C)CC[C@@H](c1ccc(Br)cc1)c1ccccn1
inactive: Potency [1] | Potency [2] | Potency [3] | Potency [4] | outcome [5] | Potency [8] | Potency [6] | outcome [7] | Potency [9]

CCOC(=O)C1=C(C)NC(C)=C(C(=O)OC)C1c1cccc([N+](=O)[O-])c1 (configuration not stated)
inactive: Potency [1] | Potency [2] | Potency [3] | Potency [4] | outcome [5] | outcome [7]
